Assay outcomes deposited in PubChem BioAssay by National Center for Advancing Translational Sciences (NCATS).
Shown are actives, neighbours in structure and some others; about 2.4% of the full set was active somewhere.
D2 PAM-1: D2 dopamine receptor (human) potentiation; HEK293 T-REx D2, calcium flux, EC20 dopamine potentiation; P14416; potentiation, % at 10 µM; hit rate 0.34% among 340,000;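 active means potentiation over 3 SD above the plate norm, cut at about 30% in these data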; further: 0% is about no effect
Target sequence (P14416 whole entry, looked up): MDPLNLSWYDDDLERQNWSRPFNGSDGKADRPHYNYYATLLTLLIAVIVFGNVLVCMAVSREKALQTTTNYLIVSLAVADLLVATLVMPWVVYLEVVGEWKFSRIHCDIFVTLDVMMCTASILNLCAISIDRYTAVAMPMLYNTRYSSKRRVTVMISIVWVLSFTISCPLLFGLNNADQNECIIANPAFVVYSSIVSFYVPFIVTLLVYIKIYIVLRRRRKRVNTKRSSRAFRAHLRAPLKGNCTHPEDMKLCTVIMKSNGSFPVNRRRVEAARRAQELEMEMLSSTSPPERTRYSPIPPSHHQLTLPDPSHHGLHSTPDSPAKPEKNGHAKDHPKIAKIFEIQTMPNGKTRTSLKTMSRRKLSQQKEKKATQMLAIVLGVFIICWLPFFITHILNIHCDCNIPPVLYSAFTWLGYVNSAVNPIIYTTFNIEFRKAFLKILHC
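Cells plated with tetracycline inducer and held overnight at 30 C; calcium dye loaded 30–90 min at room temperature; baseline taken, compound added and read 180 s; EC20 dopamine then added and read 180 s.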
D2 ag-1: D2 dopamine receptor (human) agonism; HEK293 T-REx D2 cells, calcium flux agonist mode; AID 485358; P14416; activation, % at 2 µM; hit rate 0.53% among 340,000;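 active means activation over 3 SD above normal in the single-dose calcium agonist read, cut at about 30% in these data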; further: 0% is about no effect
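Calcium-flux readout, 1 cycle/sec over 180 s following compound pin transfer, in inducible HEK293 Trex D2 cells (force-coupled); dopamine controls included. Positive calcium responses during this window marked compounds as potential agonists.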
D2 PAM-2: human D2 receptor positive allosteric modulation | DiscoveRx D2 beta-arrestin cells, luminescence, 90 min; 100% = 57 uM dopamine signal | P14416 | hit rate 0.23% among 360,000 | AID 624464 | potentiation, % (no concentration beside the values); in the data active means potentiation above about 50%
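D2 cells co-treated with compound plus 50 nM dopamine (EC20) for 90 min at 37 deg C to detect potentiation. Beta-arrestin recruitment was read as enzyme-fragment luminescence after 1 h at ambient temperature. Full response was set by 57 uM dopamine.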
D2 ag-2: human D2 receptor agonism in beta-arrestin assay | P14416 | DiscoveRx PathHunter D2 beta-arrestin, luminescence, 90 min; 100% = 57 uM dopamine signal | activation, % (no concentration beside the values) | hit rate 0.084% among 360,000 | AID 624465; in the data active means activation above about 40%
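DiscoveRx PathHunter D2 beta-arrestin cells (2,100/well) attached overnight, then compound-stimulated 90 min at 37 C in HBSS/10 mM HEPES/0.1% Tween-20 buffer; beta-galactosidase complementation read by luminescence after 1 h at ambient temperature. Dopamine 57 uM final (EC100) as control.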
D2 antagonist: antagonists of human D2 dopamine receptor. inhibition, % at 10 µM. P14416. hit rate 2% among 340,000. AID 485344. HEK293 TREx D2 cells, calcium flux, dopamine EC80; in the data active means inhibition above about 30%; inactive means below that, where a call was filed; further: 0% is about no effect
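Calcium flux kinetic readout in an inducible HEK293 TREx D2 line plated overnight at 30 C. After 180 s compound exposure, an EC80 dopamine challenge follows with another 180 s kinetic read to detect antagonism.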
* = called active by the depositor; ? = inconclusive; nt = not tested or not shown.

SMILES	D2 PAM-1	D2 ag-1	D2 PAM-2	D2 ag-2	D2 antagonist
OC(COCc1cccs1)CN1CCN(c2ccccc2Cl)CC1 (stereo not drawn)	-24	nt	-31	3	nt
COc1cc(NC(=O)CSc2nc(C)c(C)c(C)n2)cc(OC)c1	6	-1	-2	-3	48*
CC12CCC(C(=O)N3CCN(c4ccccc4)CC3)(CC1=O)C2(C)C (stereo not drawn)	-7	0	9	2	16
Cc1cc(C)cc(C(=O)Nc2ccc3[nH]c(=O)[nH]c3c2)c1	-2	0	0	4	30*
COC(=O)C1=C(C(=O)OC)[C@@H]2N(C)c3ccc(OC)cc3[C@@]23C[C@@H](C(=O)OC)N(S(=O)(=O)c2ccc([N+](=O)[O-])cc2)C3=N1	-7	1	3	?	5
Cc1ccccc1NC(=O)CC1SCCNC1=O (stereo not drawn)	4	-1	-4	-2	45*
CCOc1ccc(OCCC(=O)Nc2ccccc2C(=O)NC2CC2)cc1	nt	nt	-23	-2	nt
Cc1ccccc1-c1noc(-c2ccc(NCc3ccco3)c([N+](=O)[O-])c2)n1	0	0	nt	nt	nt
N#Cc1cc(S(=O)(=O)c2ccccc2)c(N)[nH]c1=O	4	1	-14	-5	86*
Nc1nc(NCc2ccco2)nc(N2CCCC2)c1[N+](=O)[O-]	2	2	1	1	7
COc1ccc2c(c1)CC(C(=O)NCCCN1CCN(c3ccccc3F)CC1)CO2 (stereo not drawn)	-25	nt	nt	nt	nt
O=C(NC1CC2CCCC(C1)N2Cc1ccccc1)c1ccc([N+](=O)[O-])cc1 (stereo not drawn)	-25	0	-4	1	87*
CCC(c1nnnn1C1CCCC1)N1CCN(c2ccccc2)CC1 (stereo not drawn)	nt	2	-8	1	52*
CC(C)CCSc1nc2c(c(=O)[nH]c(=O)n2C)n1CCCc1ccccc1	-8	-2	0	6	35*
CCC(=O)Nc1sc2c(c1C(N)=O)CCN(Cc1ccccc1)C2	-4	55*	-13	-5	38*
Cc1cc(C)cc(N=Cc2[nH]c3ccc(Br)c(Cl)c3c2O)c1	-4	34*	-12	6	-4
CCCCn1c(N)c(N(CCOC)C(=O)COc2ccc(C(C)=O)cc2)c(=O)[nH]c1=O	5	0	-9	-2	2
COc1cccc2cc(-c3nc4sc5c(c4c(=O)[nH]3)CCC(C(C)(C)C)C5)c(=O)oc12 (stereo not drawn)	4	0	nt	nt	nt
COc1ccc(OC)c(CCNC(=O)Cn2ccc3cc(S(=O)(=O)N4CCCC4)ccc32)c1	4	0	-11	0	-3
Cc1nn(Cc2ccccc2)c(Cl)c1/C=C/C(=O)OC(C)C(=O)N1CCCC1 (stereo not drawn)	9	2	7	6	-14
CCOC(=O)C1(CCOc2ccccc2)CCN(Cc2cnc(C)s2)CC1	-21	1	-10	3	6
C[N+](C)(CCOc1ccccc1)Cc1ccccc1 (tested in a mixture with another compound)	-6	0	74*	?	29
COC(=O)c1ccc(CSc2nnc3ccc4ccccc4n23)cc1	12	3	nt	nt	nt
COc1ccccc1N1CCN(CC(O)COc2ccc(C)cc2C)CC1 (stereo not drawn)	-30	29	-25	-1	76*
CN=c1scc(-c2cccs2)n1/N=C/c1ccccc1O	27	-1	-34	-3	0
SMILES	D2 PAM-1	D2 ag-1	D2 PAM-2	D2 ag-2	D2 antagonist
COc1cc(OC)cc(C(=O)NCC(=O)Nc2ccc(OC)c(Cl)c2)c1	-20	-1	-17	3	37*
O=C(NCCO)C(=O)NCC(c1ccc2c(c1)OCO2)N1CCOCC1 (stereo not drawn)	10	1	nt	nt	nt
CCN(CC(=O)Nc1ccc(NC(C)=O)cc1)C(=O)c1c(C)nn(-c2ccc(F)cc2)c1Cl	nt	nt	0	2	nt
O=c1[nH]c(NCCCO)nc2c1C1(CCCC1)Cc1ccccc1-2	-11	1	-19	1	17
O=c1[nH]cc(C=NNc2ccccc2)c(=O)[nH]1	nt	nt	0	4	nt
CCn1cc(C(=O)O)c(=O)c2cc(F)c(N3CCN(C(=S)NC(=O)c4ccccc4Br)CC3)cc21	31*	-2	-10	-2	6
COc1ccc(OC)c(NC(=O)C2(C)CCN2Cc2ccccc2OC(F)F)c1 (stereo not drawn)	nt	nt	18	108*	nt
CCNC(=O)COC(=O)CCC(=O)c1cccs1	-6	-2	-4	1	51*
Nc1cc(-c2ccccc2)ccc1O	3	0	98*	?	8
Cc1ccc(CN2CC34C=CC(O3)C(C(=O)NCc3ccc5c(c3)OCO5)C4C2=O)cc1 (stereo not drawn)	nt	nt	0	-2	nt
COc1ccc(F)cc1C(=O)C1CCCN(Cc2c[nH]c3ccccc23)C1 (stereo not drawn)	-20	0	-2	-3	67*
CCOC(=O)C1(c2csc(N)n2)COC(=O)C1 (stereo not drawn)	2	1	3	-4	44*
Cc1ccc(CN2C(=O)CCC2C(=O)NCCN2CCN(c3cccc(Cl)c3)CC2)cc1 (stereo not drawn)	-19	13	-5	0	44*
O=C(NN=Cc1ccc2c(c1)CCN2)c1cccs1	nt	nt	-22	-3	nt
COc1ccccc1N1CCN(CC(O)c2ccc3cc[nH]c3c2)CC1 (stereo not drawn)	-27	37*	-8	2	60*
CC(NC(=O)c1cccc(NC(=O)c2nsc3ccccc23)c1)c1ccccc1 (stereo not drawn)	-8	1	nt	nt	nt
Cc1cc(C)nc(SCc2cn3ccccc3n2)n1	-1	-1	10	0	38*
Cc1ccc(C(=O)COC(=O)C2CC(=O)N(c3nc(-c4ccccc4)cs3)C2)cc1 (stereo not drawn)	10	1	-4	-3	34*
Cc1ccc(NC(=O)Cn2cnc3c(nnn3Cc3ccc(F)cc3)c2=O)cc1	-2	0	-3	-6	-27
Fc1ccc(N2CCN(c3nnnn3-c3ccccc3)CC2)cc1	-17	-1	-11	0	50*
Cc1cccc(Nc2nc(N)c([N+](=O)[O-])c(N3CCN(C)CC3)n2)c1	-30	-1	-35	-5	55*
Cc1cc(NS(=O)(=O)c2c(C)[nH]c(=O)[nH]c2=O)ccc1Br	-8	0	-8	-4	41*
